In ChEMBL document CHEMBL1961873, “Compounds: GSK PKIS; Assays: Nanosyn kinase panel” (2012) one finds inhibition data, which are given here for 4 compounds.

For test [1], the system named is Epidermal growth factor receptor (Homo sapiens), P00533 [T790M]. Particulars: at 1 µM.
In test [2] the test system is Epidermal growth factor receptor (Homo sapiens), P00533 [L858R,T790M]. Particulars: at 0.1 µM.
The test system is the same in test [3]. Particulars: at 1 µM.
Test [4] deals with Ephrin type-A receptor 2 (Homo sapiens) (UniProt P29317). The conditions noted are these: at 0.1 µM.
For test [5] the target is unchanged. The conditions noted are these: at 1 µM.
For test [6], the target named is T1, Ephrin type-A receptor 3 (Homo sapiens) (UniProt P29320).
T1 sequence (whole entry): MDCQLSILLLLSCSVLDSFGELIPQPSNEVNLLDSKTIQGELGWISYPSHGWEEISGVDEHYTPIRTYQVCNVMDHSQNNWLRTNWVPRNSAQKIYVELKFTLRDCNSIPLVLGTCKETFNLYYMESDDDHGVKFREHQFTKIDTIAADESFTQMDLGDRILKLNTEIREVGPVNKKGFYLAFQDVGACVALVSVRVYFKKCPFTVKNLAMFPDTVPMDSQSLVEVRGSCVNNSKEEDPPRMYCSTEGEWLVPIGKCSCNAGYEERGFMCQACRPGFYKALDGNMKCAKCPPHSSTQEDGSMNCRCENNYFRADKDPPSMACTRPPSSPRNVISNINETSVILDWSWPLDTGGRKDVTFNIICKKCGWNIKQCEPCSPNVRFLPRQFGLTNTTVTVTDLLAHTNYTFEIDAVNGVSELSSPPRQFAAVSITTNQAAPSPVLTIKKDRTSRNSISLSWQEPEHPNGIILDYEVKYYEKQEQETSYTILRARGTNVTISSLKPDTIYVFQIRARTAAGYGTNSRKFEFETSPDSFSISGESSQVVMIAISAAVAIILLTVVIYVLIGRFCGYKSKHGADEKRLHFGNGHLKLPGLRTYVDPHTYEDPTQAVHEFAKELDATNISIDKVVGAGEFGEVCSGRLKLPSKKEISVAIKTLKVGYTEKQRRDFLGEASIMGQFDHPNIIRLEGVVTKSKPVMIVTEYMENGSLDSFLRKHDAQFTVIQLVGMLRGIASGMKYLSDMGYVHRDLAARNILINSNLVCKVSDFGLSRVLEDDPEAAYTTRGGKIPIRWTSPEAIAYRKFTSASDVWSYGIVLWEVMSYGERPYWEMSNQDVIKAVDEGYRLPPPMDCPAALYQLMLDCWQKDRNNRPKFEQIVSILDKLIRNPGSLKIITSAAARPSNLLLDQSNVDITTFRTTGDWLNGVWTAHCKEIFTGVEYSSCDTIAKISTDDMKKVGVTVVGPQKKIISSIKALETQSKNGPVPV
The conditions noted are these: at 0.1 µM.

Test [7] deals with T1, Ephrin type-A receptor 3 (Homo sapiens). Particulars: at 1 µM.
Test [8] deals with Ephrin type-A receptor 4 (Homo sapiens) (UniProt P54764). Particulars: at 0.1 µM.
For test [9] the target is unchanged. Particulars: at 1 µM.
For test [10], the target named is T2, Ephrin type-B receptor 2 (Homo sapiens) (UniProt P29323).
T2 sequence (whole entry): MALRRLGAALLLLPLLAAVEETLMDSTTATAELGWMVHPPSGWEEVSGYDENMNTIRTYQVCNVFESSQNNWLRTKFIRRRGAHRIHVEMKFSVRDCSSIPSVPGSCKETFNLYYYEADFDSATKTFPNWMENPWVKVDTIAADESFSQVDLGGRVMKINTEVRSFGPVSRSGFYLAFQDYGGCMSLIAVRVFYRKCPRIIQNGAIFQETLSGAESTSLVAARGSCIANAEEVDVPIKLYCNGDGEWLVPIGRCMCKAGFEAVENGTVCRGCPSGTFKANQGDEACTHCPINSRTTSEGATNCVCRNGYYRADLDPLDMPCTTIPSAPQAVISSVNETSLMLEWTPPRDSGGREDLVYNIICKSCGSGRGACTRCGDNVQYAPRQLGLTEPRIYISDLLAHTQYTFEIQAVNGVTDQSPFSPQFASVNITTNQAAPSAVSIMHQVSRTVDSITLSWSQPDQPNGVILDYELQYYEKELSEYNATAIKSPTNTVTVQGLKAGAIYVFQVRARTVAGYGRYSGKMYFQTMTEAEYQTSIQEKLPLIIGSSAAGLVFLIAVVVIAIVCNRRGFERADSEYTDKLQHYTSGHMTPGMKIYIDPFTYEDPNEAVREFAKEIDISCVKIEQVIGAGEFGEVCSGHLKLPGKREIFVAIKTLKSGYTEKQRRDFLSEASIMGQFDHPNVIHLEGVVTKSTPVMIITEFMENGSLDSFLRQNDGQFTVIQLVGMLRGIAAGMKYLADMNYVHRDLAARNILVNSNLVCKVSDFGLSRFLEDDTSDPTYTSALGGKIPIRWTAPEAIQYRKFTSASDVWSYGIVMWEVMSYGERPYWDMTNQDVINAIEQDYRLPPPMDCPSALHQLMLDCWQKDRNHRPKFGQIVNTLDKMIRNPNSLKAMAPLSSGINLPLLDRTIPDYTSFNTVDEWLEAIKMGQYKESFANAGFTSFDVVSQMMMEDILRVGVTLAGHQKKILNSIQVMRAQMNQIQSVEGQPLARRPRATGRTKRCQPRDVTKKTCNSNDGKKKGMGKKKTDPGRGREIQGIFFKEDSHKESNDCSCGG
The conditions noted are these: at 0.1 µM.

For test [11], the target named is T2, Ephrin type-B receptor 2 (Homo sapiens). The conditions noted are these: at 1 µM.
Test [12] addresses T3, Ephrin type-B receptor 3 (Homo sapiens) (UniProt P54753).
T3 sequence (whole entry): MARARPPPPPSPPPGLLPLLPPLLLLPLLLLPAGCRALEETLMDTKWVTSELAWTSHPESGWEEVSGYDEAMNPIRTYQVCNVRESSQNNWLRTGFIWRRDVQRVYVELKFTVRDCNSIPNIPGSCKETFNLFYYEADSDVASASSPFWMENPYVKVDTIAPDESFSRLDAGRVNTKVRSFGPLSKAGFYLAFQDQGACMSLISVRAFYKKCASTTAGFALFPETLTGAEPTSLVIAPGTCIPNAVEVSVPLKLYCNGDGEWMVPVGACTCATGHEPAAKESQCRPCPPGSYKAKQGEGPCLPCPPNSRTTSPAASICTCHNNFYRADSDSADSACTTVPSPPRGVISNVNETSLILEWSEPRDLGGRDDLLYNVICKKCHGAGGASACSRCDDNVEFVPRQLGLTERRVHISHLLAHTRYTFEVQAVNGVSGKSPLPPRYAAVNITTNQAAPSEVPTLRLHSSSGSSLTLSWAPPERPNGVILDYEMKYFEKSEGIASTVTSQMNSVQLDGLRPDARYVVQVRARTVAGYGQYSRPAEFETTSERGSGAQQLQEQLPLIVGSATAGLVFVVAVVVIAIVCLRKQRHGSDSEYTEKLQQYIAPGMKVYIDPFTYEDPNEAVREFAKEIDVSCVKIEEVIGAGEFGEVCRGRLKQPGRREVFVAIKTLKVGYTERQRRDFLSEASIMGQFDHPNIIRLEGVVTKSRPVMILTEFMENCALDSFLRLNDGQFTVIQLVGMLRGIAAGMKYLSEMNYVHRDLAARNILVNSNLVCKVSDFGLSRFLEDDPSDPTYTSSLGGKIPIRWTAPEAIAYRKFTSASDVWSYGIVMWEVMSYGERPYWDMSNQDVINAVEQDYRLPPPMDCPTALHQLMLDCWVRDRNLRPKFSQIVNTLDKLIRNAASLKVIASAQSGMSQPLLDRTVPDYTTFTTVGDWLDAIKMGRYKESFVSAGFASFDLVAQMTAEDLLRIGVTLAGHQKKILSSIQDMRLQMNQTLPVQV
Particulars: at 0.1 µM.

The target in test [13] is T3, Ephrin type-B receptor 3 (Homo sapiens). Particulars: at 1 µM.
Test [14] concerns the target T4, Ephrin type-B receptor 4 (Homo sapiens) (UniProt P54760).
T4 sequence (whole entry): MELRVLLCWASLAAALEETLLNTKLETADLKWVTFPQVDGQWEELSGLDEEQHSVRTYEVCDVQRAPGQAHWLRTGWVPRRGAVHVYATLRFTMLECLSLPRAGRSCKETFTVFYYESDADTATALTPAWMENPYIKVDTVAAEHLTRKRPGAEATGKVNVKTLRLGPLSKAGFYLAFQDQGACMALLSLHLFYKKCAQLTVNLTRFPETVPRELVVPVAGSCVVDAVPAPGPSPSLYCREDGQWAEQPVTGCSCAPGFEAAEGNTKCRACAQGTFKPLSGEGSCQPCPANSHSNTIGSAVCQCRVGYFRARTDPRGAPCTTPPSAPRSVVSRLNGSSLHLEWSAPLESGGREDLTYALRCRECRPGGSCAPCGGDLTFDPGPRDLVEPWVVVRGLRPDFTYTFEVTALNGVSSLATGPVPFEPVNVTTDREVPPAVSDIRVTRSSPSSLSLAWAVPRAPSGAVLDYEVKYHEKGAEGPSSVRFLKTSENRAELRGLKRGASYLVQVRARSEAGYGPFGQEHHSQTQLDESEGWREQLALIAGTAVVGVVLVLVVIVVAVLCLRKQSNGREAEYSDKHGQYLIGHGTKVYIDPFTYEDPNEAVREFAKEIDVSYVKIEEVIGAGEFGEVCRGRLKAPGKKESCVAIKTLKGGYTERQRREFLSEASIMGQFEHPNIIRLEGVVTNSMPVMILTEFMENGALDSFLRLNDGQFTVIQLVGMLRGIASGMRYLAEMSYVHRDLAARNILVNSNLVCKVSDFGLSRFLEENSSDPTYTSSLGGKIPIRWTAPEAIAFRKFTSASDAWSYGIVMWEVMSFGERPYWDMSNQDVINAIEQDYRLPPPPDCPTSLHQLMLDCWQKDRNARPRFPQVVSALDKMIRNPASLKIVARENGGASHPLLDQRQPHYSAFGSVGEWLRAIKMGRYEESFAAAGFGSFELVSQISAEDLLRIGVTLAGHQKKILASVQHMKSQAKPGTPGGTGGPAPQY
Particulars: at 0.1 µM.

Test [15] concerns the target T4, Ephrin type-B receptor 4 (Homo sapiens). Particulars: at 1 µM.
In test [16] the target is Receptor tyrosine-protein kinase erbB-2 (Homo sapiens) (UniProt P04626). The conditions noted are these: at 0.1 µM.
The target is the same in test [17]. Particulars: at 1 µM.
For test [18], the target named is Receptor tyrosine-protein kinase erbB-4 (Homo sapiens) (UniProt Q15303). The conditions noted are these: at 0.1 µM.
For test [19] the target is unchanged. The conditions noted are these: at 1 µM.
In test [20] the target is Tyrosine-protein kinase Fer (Homo sapiens) (UniProt P16591). The conditions noted are these: at 0.1 µM.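 Further: reported figures are averaged percent inhibition of FER.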

Epidermal growth factor receptor (Homo sapiens), P00533 [T790M], sequence (P00533 whole entry T790M): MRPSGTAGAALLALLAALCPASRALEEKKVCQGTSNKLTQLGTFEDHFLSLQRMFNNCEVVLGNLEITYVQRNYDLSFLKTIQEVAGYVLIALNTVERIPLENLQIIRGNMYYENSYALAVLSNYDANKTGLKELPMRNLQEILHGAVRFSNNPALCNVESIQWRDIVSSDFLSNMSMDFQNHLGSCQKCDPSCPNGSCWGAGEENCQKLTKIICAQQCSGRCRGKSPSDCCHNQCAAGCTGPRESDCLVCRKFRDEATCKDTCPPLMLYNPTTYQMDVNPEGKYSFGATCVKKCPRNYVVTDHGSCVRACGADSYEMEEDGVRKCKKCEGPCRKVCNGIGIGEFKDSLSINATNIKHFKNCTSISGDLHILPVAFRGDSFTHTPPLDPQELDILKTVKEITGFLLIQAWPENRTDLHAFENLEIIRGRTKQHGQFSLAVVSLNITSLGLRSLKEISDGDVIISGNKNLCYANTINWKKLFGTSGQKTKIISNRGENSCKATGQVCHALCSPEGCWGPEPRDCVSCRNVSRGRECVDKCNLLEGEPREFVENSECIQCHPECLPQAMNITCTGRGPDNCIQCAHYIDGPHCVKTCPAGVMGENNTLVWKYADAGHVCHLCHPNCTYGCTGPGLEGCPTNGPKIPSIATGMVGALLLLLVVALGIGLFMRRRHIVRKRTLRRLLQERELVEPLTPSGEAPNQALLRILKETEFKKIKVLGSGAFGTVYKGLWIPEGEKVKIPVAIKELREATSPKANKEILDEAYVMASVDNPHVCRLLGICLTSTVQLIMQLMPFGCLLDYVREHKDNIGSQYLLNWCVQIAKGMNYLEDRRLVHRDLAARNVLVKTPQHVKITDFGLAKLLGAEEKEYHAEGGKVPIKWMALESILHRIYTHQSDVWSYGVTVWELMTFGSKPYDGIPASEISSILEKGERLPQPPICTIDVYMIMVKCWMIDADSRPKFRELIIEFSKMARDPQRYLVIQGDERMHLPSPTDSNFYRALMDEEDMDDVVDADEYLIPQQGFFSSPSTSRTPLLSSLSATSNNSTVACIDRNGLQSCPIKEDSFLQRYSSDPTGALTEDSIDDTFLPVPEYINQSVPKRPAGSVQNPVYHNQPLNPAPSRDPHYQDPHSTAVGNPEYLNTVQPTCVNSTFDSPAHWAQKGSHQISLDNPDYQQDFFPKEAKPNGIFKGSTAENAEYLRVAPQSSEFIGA
Epidermal growth factor receptor (Homo sapiens), P00533 [L858R,T790M], sequence (P00533 whole entry T790M/L858R, looked up): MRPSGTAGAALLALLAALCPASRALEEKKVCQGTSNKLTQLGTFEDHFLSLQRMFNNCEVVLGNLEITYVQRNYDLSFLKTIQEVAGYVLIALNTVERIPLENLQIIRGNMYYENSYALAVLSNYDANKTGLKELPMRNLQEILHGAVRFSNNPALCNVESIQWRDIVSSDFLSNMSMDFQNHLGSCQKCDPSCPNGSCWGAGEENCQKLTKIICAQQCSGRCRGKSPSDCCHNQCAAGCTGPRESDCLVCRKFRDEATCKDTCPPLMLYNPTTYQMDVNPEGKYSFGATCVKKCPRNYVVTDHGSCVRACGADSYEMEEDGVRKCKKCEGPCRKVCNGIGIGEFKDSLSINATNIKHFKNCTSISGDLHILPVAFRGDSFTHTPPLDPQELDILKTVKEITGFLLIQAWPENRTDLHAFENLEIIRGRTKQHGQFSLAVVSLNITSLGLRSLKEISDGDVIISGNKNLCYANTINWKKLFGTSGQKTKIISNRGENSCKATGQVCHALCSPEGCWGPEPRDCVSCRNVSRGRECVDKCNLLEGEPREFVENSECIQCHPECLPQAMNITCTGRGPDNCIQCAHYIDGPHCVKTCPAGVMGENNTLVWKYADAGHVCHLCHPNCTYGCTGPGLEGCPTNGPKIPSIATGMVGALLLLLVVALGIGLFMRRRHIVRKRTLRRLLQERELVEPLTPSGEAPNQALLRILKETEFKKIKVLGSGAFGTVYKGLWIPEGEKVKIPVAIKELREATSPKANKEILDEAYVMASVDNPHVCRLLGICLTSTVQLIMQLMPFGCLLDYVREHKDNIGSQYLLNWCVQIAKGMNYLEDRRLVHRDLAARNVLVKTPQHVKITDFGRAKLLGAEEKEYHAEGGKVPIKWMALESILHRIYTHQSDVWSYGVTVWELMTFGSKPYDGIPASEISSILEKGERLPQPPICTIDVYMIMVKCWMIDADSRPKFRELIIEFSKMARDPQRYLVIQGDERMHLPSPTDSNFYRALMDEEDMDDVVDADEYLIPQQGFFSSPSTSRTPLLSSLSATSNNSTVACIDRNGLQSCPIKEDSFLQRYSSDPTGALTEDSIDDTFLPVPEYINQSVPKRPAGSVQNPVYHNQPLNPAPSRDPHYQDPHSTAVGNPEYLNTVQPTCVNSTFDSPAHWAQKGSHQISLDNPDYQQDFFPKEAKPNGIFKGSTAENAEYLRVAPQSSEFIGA
Receptor tyrosine-protein kinase erbB-4 (Homo sapiens), sequence (Q15303 whole entry): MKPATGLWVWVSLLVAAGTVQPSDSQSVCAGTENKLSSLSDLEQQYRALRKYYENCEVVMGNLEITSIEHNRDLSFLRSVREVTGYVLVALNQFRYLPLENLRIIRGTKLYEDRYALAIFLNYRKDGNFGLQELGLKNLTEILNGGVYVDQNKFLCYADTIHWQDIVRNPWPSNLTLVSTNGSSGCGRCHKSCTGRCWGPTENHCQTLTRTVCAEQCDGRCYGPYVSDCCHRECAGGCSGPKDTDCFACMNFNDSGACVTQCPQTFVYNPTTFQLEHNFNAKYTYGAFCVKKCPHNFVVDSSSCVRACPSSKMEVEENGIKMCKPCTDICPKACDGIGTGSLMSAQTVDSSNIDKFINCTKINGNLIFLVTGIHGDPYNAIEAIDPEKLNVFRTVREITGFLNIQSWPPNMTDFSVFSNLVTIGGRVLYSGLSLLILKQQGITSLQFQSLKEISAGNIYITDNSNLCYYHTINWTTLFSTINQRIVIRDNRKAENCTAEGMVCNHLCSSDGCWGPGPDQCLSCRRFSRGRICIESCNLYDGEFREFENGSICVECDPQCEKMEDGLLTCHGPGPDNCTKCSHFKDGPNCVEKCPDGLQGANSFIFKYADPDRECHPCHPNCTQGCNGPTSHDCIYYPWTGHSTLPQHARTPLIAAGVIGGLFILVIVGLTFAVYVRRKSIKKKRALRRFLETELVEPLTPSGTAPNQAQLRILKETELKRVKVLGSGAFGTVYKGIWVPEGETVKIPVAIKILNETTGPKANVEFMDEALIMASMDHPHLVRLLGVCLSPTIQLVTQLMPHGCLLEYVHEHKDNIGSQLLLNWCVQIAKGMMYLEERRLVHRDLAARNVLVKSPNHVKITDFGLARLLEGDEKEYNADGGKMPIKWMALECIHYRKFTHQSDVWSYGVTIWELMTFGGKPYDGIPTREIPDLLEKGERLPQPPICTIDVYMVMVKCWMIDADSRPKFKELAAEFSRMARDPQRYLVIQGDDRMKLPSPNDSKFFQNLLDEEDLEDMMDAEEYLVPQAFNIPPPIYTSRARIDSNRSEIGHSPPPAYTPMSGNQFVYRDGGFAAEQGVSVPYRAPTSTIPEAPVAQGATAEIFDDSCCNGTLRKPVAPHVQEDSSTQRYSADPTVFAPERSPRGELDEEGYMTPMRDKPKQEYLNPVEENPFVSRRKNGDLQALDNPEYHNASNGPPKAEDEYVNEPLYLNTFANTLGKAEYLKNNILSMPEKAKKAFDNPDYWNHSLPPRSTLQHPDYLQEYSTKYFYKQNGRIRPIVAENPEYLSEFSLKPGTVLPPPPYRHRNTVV
Receptor tyrosine-protein kinase erbB-2 (Homo sapiens), sequence (P04626 whole entry): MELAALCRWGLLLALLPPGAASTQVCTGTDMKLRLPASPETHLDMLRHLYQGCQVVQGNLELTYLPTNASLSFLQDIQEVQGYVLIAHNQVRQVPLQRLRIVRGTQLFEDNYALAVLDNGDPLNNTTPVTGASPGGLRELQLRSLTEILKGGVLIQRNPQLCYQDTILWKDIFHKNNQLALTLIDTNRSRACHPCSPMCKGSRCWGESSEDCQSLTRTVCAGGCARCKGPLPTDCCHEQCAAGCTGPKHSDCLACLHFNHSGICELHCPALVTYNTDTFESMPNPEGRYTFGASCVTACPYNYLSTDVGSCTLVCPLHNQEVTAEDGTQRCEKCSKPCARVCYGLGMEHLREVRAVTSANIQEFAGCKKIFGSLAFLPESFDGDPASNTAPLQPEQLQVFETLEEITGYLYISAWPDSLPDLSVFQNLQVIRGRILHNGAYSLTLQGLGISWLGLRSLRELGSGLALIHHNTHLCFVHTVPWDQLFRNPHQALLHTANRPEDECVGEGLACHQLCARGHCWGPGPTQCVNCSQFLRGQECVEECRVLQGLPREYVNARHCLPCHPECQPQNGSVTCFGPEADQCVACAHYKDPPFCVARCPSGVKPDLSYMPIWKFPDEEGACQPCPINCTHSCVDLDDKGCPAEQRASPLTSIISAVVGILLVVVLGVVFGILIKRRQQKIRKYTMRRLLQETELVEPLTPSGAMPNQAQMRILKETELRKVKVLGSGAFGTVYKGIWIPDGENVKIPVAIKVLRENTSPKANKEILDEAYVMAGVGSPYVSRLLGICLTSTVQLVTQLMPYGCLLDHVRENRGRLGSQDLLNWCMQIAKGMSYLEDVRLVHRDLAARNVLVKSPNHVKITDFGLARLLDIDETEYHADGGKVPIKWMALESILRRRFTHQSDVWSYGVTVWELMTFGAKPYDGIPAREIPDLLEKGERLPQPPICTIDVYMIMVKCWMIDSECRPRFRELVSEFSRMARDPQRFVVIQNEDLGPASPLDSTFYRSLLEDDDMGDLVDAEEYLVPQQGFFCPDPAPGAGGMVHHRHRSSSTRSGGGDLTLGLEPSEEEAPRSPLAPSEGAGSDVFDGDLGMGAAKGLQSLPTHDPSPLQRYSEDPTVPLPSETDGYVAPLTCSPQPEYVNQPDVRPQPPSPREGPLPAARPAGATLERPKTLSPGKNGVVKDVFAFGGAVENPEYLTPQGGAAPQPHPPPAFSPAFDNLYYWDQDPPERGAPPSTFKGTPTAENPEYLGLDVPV

What is called inhibition is the relative decrease from the control value, in per cent. Consider `COc1cccc(-n2cnc3c(N/N=C/c4ccncc4)ncnc32)c1`, for which the inhibition in test [1] was 5.78%; in [2] it was -1.35%; in [3], 6.65%; in test [4], -0.82%; in test [5], 0.55%; in [6], -3.39%. Besides, the inhibition in test [7] is -0.79%; in test [8], 3.18%; in test [9], 25.6%; in test [10] it was 2.42%; in test [11], 16.2%; in [12], -8.69%. Moreover, the inhibition was -4.51% in [13]; -2.1% in [14]; 0.65% in test [15]; 0.94% in test [16]; 7.49% in [17]; -3.73% in test [18]. The inhibition in test [19] was 2.45%; in test [20] it was 4.18%.

For the compound `Cc1ccc(C(=O)NC(C)C)cc1-c1ccc(C(=O)NCC2CC2)cc1`, the inhibition was -3.61% in test [1]; -2.78% in test [2]; -0.98% in test [3]; -1.78% in test [4]; -2.07% in [5]; -7.27% in test [6]. The inhibition was -6.99% in test [7]; -6.17% in test [8]; -6.72% in test [9]; -9.67% in test [10]; 0.35% in test [11]; -7.05% in test [12]. For the same compound, the inhibition in [13] is -4.82%; in test [14] it was -0.32%; in test [15] it was -2.91%; in test [16], -5.52%; in [17], -4.79%; in test [20] it was -1.9%.

Turning to `COc1ccc(-c2ccc3c(NC(=O)C4CC4)n[nH]c3n2)cc1`, the inhibition is 4.06% in test [1]; -0.83% in [2]; 5.32% in test [3]; 0.96% in [4]; 0.05% in [5]; 2.4% in [6]. Further, the inhibition in [7] amounted to 3.41%; in [8], 6.38%; in test [9] it was 10.4%; in test [10] it was 1.78%; in test [11] it was 5.25%; in test [12], 3.22%. In addition, the inhibition was 2.79% in test [13]; 1.54% in test [14]; -0.15% in test [15]; 2.9% in [16]; 3.27% in [17]; 4.2% in test [18]. For the same compound, the inhibition turned out to be 3.94% in test [19] and 2% in [20].

Regarding `COc1ccc2cc(-c3c(-c4ccncc4)nc(-c4ccc([S+](C)[O-])cc4C)n3C)ccc2c1` (stereo not drawn), the inhibition in test [1] is 0.13%; in test [2], -3%; in test [3], 3.5%; in test [4] it was -1.85%; in [5] it was -0.23%; in test [6] it was -1.34%. Further, the inhibition in [7] is -0.2%; in [8], -0.17%; in test [9] it was 18.6%; in test [10], 1.99%; in test [11], 19.7%; in test [12], 4.06%. Also, the inhibition in [13] is 14.6%; in [14], 4.17%; in [15], 22.5%; in [16] it was 1.42%; in test [17], 5.05%; in [18] it was 9.39%. Besides, the inhibition in test [19] amounted to 37.1%; in test [20], 1.31%.
